Active and inactive are the calls of the source. The calls were made as follows: active = hit-call score of the fitted dose curve at least 0.9, where 1 is the maximum; inactive = score below 0.9.
What follows are compounds tested on Interleukin 6 Receptor (IL6R), IL6R (gene 3570) (assay: LTEA_HepaRG_IL6R: Life Technologies and Expression Analysis (LTEA) Assay for Interleukin 6 Receptor (IL6R) using HepaRG (AID 2283510;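 as to AC50: TaqMan qRT-PCR signal normalized to ACTB GAPDH and POLR2A housekeeping genes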)). Details: mRNA level, 48 h; actives raise or lower the signal.
Protocol: LTEA_HepaRG is a cell based, multiplexed-readout assay that uses HepaRG, a human liver cell line, with measurements taken at 48 hours after chemical dosing on a 96-well plate.LTEA_HepaRG_IL6R is one of 102 assay component(s) measured in the LTEA HepaRG cell culture assay. It is a marker of Inflammation.Data from the assay component LTEA_HepaRG_IL6R was analyzed into 1 endpoint. This assay endpoint, LTEA_HepaRG_IL6R, was analyzed with bidirectional fitting relative to DMSO as the negative control and baseline of activity. Using a type of inducible reporter, measures of mRNA induction for gain or loss-of-signal activity can be used to understand regulation of transcription factor activity. To generalize the intended target to other relatable targets, this assay endpoint is annotated to the cytokine receptor intended target family, where the subfamily is JAK-STAT cytokine receptor.
A total of 1060 chemcials from the ToxCast library were tested in eight-point concentration-response experiments. Cell culture and cytotoxicity assays were conducted at Thermo Fisher Scientific's Custom Services facility (Madison, WI). A single lot of human HepaRG cells (Thermo Fisher Scientific, Frederick, MD) was used for the cell culture experiments. 96-well format collagen type I coated plates of human HepaRG cells were prepared using established methods. Briefly, cryopreserved HepaRG cells were thawed, plated at a density of approximately 100,000 cells/well in HepaRG Thaw, Plate, and General Purpose media (HPRG770, Thermo Fisher Scientific), and incubated for 48 hours. 0.5% DMSO was selected as vehicle control to balance the requisite need of DMSO in HepaRG cultures to maintain differentiation (for example, baseline metabolism, proportions of hepatocytes vs. cholangiocytes), while enabling further hepatic receptor pathway activation (for example, PXR and CAR) in response to chemical exposure. 48 hours after plating, the culture medium was replaced with HepaRG Serum-Free Incudtion Media. Cells were exposed to each test chemical in duplicate and maintained in CO2 incubators for another 48 hours. Chemical plates were thawed to room temperature and 200x concentrations of treatment groups were prepared. 8-point conentration-reponse curves were made with the highest exposure at 100 uM, followed by half-log dilutions, all in 0.5% DMSO. Each test plate contained variouse controls, induction positive controls (1mM phenobarbital), cytotoxicity positive controls ([…] aflatoxin B1), vehicle controls (0.5% DMSO), and total lysis controls (0.5% DMSO). Cell morphology images were taken using an Essen IncuCyte FLR automated microscope, with six 96-well plates imaged in about 24 minutes. Images were captured and exported and JPEG files. Spent culture media was transfered to black-well plates for the LDH assay, and remaining media was sorted at -80 C for later use. Cells were treated with RLT buffer and frozen until shipped for gene expression analysis. Total RNA was isolated from the cell suspension in 75 uL of Buffer RLT (Qiagen, Germantown, MD 20874) by Quintiles/Expression Analysis (Durham, NC) using a custom isolation procedure. Total RNA from each plate well was transferred to a preamplification plate. Fluidigm's 96.96 Dynamic ArrayTM (Fluidigm, Amsterdam, the Netherlands) technology was used for gene expression analyses by quantitative reverse transcription polymerase chain reaction (qRT-PCR, performed by Quintiles/Expression Analysis, Durham, NC)89. Standard TaqManTM Assays (Applied Biosystems/ThermoFisher Scientific, Foster City, CA) were used to assess the expression of 93 genes selected based on their selectivity and sensitivity to important hepatic receptors known to be modulated by environmental chemicals; importance in human hepatocyte functionality; and hepatotoxicity. […]

SMILES | outcome | AC50
CCCOc1sc(C(=O)N2CCC(c3cc(CN)ccc3F)CC2)c(C)c1Br | inactive | 
CC(O)CO (stereo not given) | inactive | 
CC[C@H](c1ccc(O)cc1)[C@@H](CC)c1ccc(O)cc1 |  | 73.8 µM (active)
NC(=O)N(O)[C@@H]1C=C[C@H](Oc2cccc(Oc3ccc(F)cc3)c2)C1 | inactive | 
CN(C)C=O | inactive | 
COC(=O)CCCCC(=O)OC | inactive | 
OC1CCCCC1 | inactive | 
CCCCCCCCCCCCc1ccccc1S(=O)(=O)O |  | 83 µM (active)
CC(=O)NC1(c2cccc(F)c2)CCN(CC[C@@]2(c3ccc(Cl)c(Cl)c3)CN(c3ccccc3)C(=O)CO2)CC1 |  | 77.5 µM (active)
CCCCCCCC(=O)O | inactive | 
CCN(CC)CCNc1ccc(CNC=O)c2sc3ccc(OC)cc3c(=O)c12 |  | 22 µM (active)
CCCOC(=O)c1ccc(O)cc1 | inactive | 
C[C@@H]1C[C@H]2[C@@H]3CCC4=CC(=O)C=C[C@]4(C)[C@@]3(F)[C@@H](O)C[C@]2(C)[C@@]1(O)C(=O)COP(=O)(O)O | inactive | 
Cc1cc(C)c(O)c(C)c1 | inactive | 
O=C(O)Cc1cc(I)c(Oc2cc(I)c(O)c(I)c2)c(I)c1 |  | 55 µM (active)
CCCCCCCCCCCCN1CCCC1=O | inactive | 
CCC(C)(C)C1CCC(O)CC1 (stereo not given) | inactive | 
Oc1cc2ccccc2c2ccccc12 | inactive | 
Cc1cc(CCN2CCN(c3nsc4ccccc34)CC2)cc2c1NC(=O)CC2(C)C |  | 84.7 µM (active)
O=C(O)c1ccccc1C(c1ccc(O)cc1)c1ccc(O)cc1 | inactive | 

SMILES | outcome | AC50
NC(=O)N1C(=O)C(C(=O)c2cc(Cl)cs2)c2cc(F)c(Cl)cc21 (stereo not given) |  | 30.9 µM (active)
COc1ccc([N+](=O)[O-])cc1N | inactive | 
ClC1=C(Cl)C(Cl)(Cl)C(Cl)=C1Cl | inactive | 
c1ccc2cc3c(ccc4ccccc43)cc2c1 |  | 9.75 µM (active)
CC#C[C@]1(O)CC[C@H]2[C@@H]3CCC4=CC(=O)CCC4=C3[C@@H](c3ccc(N(C)C)cc3)C[C@@]21C |  | 12.9 µM (active)
O=c1c(-c2ccc(O)cc2)coc2cc(O)ccc12 | inactive | 
CC(C)(C)CC(C)(C)c1ccc(O)c(-n2nc3ccccc3n2)c1 | inactive | 
c1ccc2c(c1)Cc1ccccc1-2 | inactive | 
CCCCCCCCC(=O)O | inactive | 
CCCCCCC(=O)O | inactive | 
CCOC(=O)CC(O)(CC(=O)OCC)C(=O)OCC | inactive | 
COCC(C)OCC(C)O (stereo not given) | inactive | 
C#C[C@]1(O)CC[C@H]2[C@@H]3CCC4=CC(=O)CC[C@@H]4[C@H]3CC[C@@]21C | inactive | 
O=[N+]([O-])c1ccc(O)cc1 | inactive | 
c1ccc2c(c1)ccc1ccccc12 | inactive | 
CC(C)(C)c1cc(C(C)(C)C)c(O)c(C(C)(C)C)c1 | inactive | 
OC1CCC(C2CCCCC2)CC1 (stereo not given) | inactive | 
CC(C)(C)c1cccc(C(C)(C)C)c1O | inactive | 
CCc1ccc(CCOc2ccc(CC3SC(=O)NC3=O)cc2)nc1 (stereo not given) |  | 63.5 µM (active)
CCCCCCCCOC(=O)CCCCCCCCC(=O)OCCCCCCCC | inactive | 
